Screening data as filed in PubChem BioAssay.
Keap1-Nrf2 PPI: Keap1-Nrf2 (human) interaction inhibition | Keap1 Kelch-Nrf2 peptide fluorescence polarization, 1536-well | Q14145 | 340,000 compounds, 0.15% hits | AID 504523 | inhibition, % at 9.4 µM; in the data active = inhibition above about 12%;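 also: human Keap1 Kelch domain with fluorescein labeled Nrf2 9mer peptide probe; 0% = neutral control wells and 100% = peptide positive control; higher means more block of Keap1 binding to Nrf2 peptide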
EBNA-1 inhibitor: blocks EBNA-1 binding to DNA; EBNA-1 DNA binding, fluorescence polarization; inhibition, % at 14.8 µM; 300,000 compounds, 0.34% hits; in the data active = inhibition above about 28%
LANA DNA inh: inhibitors of KSHV LANA C-terminal domain DNA binding; AID 504423; 340,000 compounds, 0.078% hits; inhibition, % at 9 µM; MBP-C-LANA/FAM-LBS DNA binding, fluorescence polarization;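 active = highest replicate inhibition at or above 60% at 9 µM, even if other replicates fall short; inactive = all replicates below 60% inhibition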;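 also: 0% = neutral control wells and 100% = 4 µM acridine orange control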
eLon inh: E. coli protease La inhibition; P0A9M0; purified E. coli Lon protease, fluorescence polarization; inhibition, % at 7.94 µM; 360,000 compounds, 0.42% hits; in the data active = inhibition above about 13%, passing the limit was not always enough;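 also: 0% = enzyme with probe and DMSO and 100% = no enzyme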
ZTA DNA inh: counter-screen for EBNA-1 inhibitors: inhibitors of Epstein-Barr virus ZTA; AID 2234; P03206; inhibition, % at 11 µM; ZTA-DNA binding, fluorescence polarization; 320,000 compounds, 0.15% hits; in the data active = inhibition above about 33%
Target sequence (P03206 whole entry, looked up): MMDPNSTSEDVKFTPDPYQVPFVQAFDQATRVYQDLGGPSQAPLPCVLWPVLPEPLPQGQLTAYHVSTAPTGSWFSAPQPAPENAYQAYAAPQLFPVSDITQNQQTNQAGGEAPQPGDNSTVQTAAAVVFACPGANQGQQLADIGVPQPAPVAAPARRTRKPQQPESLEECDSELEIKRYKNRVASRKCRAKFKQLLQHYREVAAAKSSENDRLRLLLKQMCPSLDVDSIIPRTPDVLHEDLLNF
Active calls of the source: *; / = not tested or not shown; + = active, no number. Rows were chosen to be rich in hits. Some 0.85% of all compounds tested hit in one or more screens of this group.

SMILES	Keap1-Nrf2 PPI	EBNA-1 inhibitor	LANA DNA inh	eLon inh	ZTA DNA inh
CC(C)CC(=O)Nc1nnc(CSCc2ccc(F)cc2)s1	-1.8	8.8	74.9*	4.4	11.8
COc1cccc(OC)c1-c1nn2c(-c3cc(-c4ccccc4)n[nH]3)nnc2s1	-7.2	59.5*	-1.0	0.7	165.3*
C=CCN=c1scc(-c2ccccc2)n1/N=C/c1ccccn1	-5.4	8.9	3.7	4.8	84.0*
CC(=O)Nc1ccc(S(=O)(=O)Nc2nc3ccccc3nc2Nc2ccc(C(=O)O)c(O)c2)cc1	3.9	/	89.9*	13.5	/
COc1ccc(NC(=O)CCCNC(=O)c2ccc(Cl)cc2)cc1S(=O)(=O)N1CCOCC1	-1.6	/	-0.7	-9.5	/
CCc1ccc(N2CC(C(=O)OCC(=O)N(CC)c3c(N)n(Cc4ccccc4)c(=O)[nH]c3=O)CC2=O)cc1 (centres undefined)	187.5*	/	/	-3.5	/
COc1ccc(/C=N/NC(=O)c2ccc(Br)cc2)cc1Cn1cc(Cl)cn1	0.3	31.6*	-0.2	2.4	7.1
O=C(O)c1c(-c2ccccc2)cnc2ccccc12	/	/	/	-5.2	/
CCc1ccc(S(=O)(=O)NCc2ccc(C(=O)NCCN(Cc3ccccc3)C(C)C)cc2)cc1	/	/	/	5.4	/
O=S(=O)(Nc1nc2ccccc2nc1-[n+]1cccc(N=C([O-])c2ccccc2Cl)c1)c1ccccc1	/	-8.5	/	/	1.7
CCN(C(=O)Cc1c(C(=O)O)n(C)c2ccccc12)c1cccc(C)c1	1.9	20.9	0.7	0.7	17.2
O=C(O)CCNc1cc(N2CCN(C(=O)c3ccco3)CC2)c2noc3c2c1C(=O)c1ccccc1-3	-260.6	127.3*	-16.4	25.4	163.3*
O=C(CCc1ccccc1)NNC(=O)COc1ccc([N+](=O)[O-])cc1	-3.8	3.0	0.6	-10.0	-12.3
CCOC(=O)c1ccc(N2CCN(c3ccc(F)cc3)CC2)c(NC(=O)Nc2cccc(OC)c2)c1	-4.5	82.0*	0.1	0.5	-6.3
Cc1ccccc1C(=O)Nc1nnc(SCC(=O)NCc2ccco2)s1	4.4	8.4	1.2	-3.8	8.3
CCc1ccc([C@@H]2CC=C(C(=O)O)[C@H](c3ccc(C(C)(C)C)cc3)N2S(=O)(=O)c2ccc(C)cc2)cc1	-7.7	/	-0.8	1.9	/
C#CCOCCOCCOCCNc1nc(N2CCN(C(=O)CCCCCCCCCCNC(=O)[C@@H](CCSC)n3cc(CCO)nn3)CC2)nc(N2CCN(C(=O)CCCCCCCCCCNC(=O)[C@H](CCSC)n3cc(CCO)nn3)CC2)n1	-5.3	2.1	-1.7	16.2	-21.9
C[C@H]1CN([C@@H](C)CO)C(=O)CCCn2nncc2CO[C@@H]1CN(C)S(=O)(=O)c1cccc(F)c1	/	/	/	2.2	/
COc1ccccc1OCCNC(=O)c1cccc(S(=O)(=O)NCc2ccccc2)c1	2.1	/	-1.7	-11.2	-0.1
CCCC(=O)n1nc(-c2ccc(Cl)cc2)nc1SC	0.0	-6.0	78.4*	3.6	2.5
CC(NC(=O)COC(=O)c1ccc([N+](=O)[O-])o1)c1ccccc1 (centres undefined)	0.5	/	108.3*	-6.6	/
Cc1ccc([C@@H]2C3COCC=C3C(C#N)=C(N)C2(C#N)C#N)o1 (some centres undefined)	5.7	10.8	23.8	69.1*	7.4
COc1cc(Cl)c(C)cc1NC(=O)CSc1sc2c(O)cc(=O)[nH]c2c1C#N	1.0	6.7	2.9	-18.2	6.5
O=C(CNS(=O)(=O)c1cccc(Cl)c1)Nc1ccc(-c2nc3ccccc3s2)cc1	-0.5	54.7*	-0.4	-4.5	14.4
O=C(O)/C=C/c1cn(Cc2ccccc2)nc1-c1ccccc1	-2.3	-6.5	-0.7	3.2	-3.4
SMILES	Keap1-Nrf2 PPI	EBNA-1 inhibitor	LANA DNA inh	eLon inh	ZTA DNA inh
CN(C)c1ccc(NC(=O)Oc2ccccc2)cc1	0.4	52.3*	-1.1	1.4	+
Cc1ccc2oc(-c3cccc(NC(=O)/C=C/c4cccc([N+](=O)[O-])c4)c3C)nc2c1	0.6	27.9*	0.0	2.1	10.9
CN(C)c1ccc(/C=N/NC(=O)c2cc(-c3ccc4c(c3)OCO4)n[nH]2)cc1	-1.3	-10.9	8.4	-61.5	-5.8
N#Cc1ccc(CSc2nnc(NC(=O)c3ccc4ncsc4c3)s2)cc1	4.0	36.7*	1.2	-10.5	5.5
CC(=O)Nc1ccc(S(=O)(=O)NCCC(=O)OC(C)C(=O)NC2(C#N)CCCCC2)cc1 (centres undefined)	-0.1	/	2.2	-5.2	-2.4
O=C1NC(=S)S/C1=C\c1coc2ccc(O)cc2c1=O	-2.1	11.5	-0.6	-45.0	45.4*
Cc1cc(C)cc(N(C(=O)CNC(=O)c2ccco2)C(C(=O)NC2CCCCC2)c2ccncc2)c1 (centres undefined)	0.8	3.2	0.4	-2.8	6.0
Nc1nnnn1/N=C/c1ccc(Br)cc1	2.6	/	1.0	-9.8	/
CCCCC1=CC2=C(c3ccco3)C(=O)C(C)(OC(=O)c3ccc(OC)cc3)C(=O)C2=CN1CCCOC(C)C (centres undefined)	-0.2	-0.5	0.0	-1.8	-0.8
O=C1/C(=C/c2ccc(C(=O)O)cc2)CCC/C1=C\c1ccc(C(=O)O)cc1	1.4	2.9	1.5	1.0	60.8*
CC(=O)N1CCN(C(=O)C(Cc2c[nH]c3ccccc23)NC(=O)c2ccccc2Cl)CC1 (centres undefined)	-0.1	5.5	-0.7	8.6	1.1
O=C(O)C1Nc2c(C(=O)N3CCOCC3)cccc2C2C=CCC12 (centres undefined)	-0.4	11.6	71.5*	6.2	13.7
CC(=O)c1ccc(S(=O)(=O)N2CCC(NC(=O)Nc3cccc(F)c3)CC2)cc1	0.2	-1.2	-1.9	-1.1	-7.5
O=C(CCC1CCCN(C(=O)c2cc(F)ccc2F)C1)N1CCN(c2ccccn2)CC1 (centres undefined)	/	/	/	-3.7	/
CCCCCCn1c(=O)n2n(c1=O)[C@@H]1CN(S(=O)(=O)c3ccc(C)cc3)C[C@]1(O)[C@@H](OC(=O)NC1CCCC1)C2	/	/	/	-8.3	/
O=C(NC1CCCCC1)C1c2ccccc2OCC(=O)N1Cc1ccccc1 (centres undefined)	/	/	/	-2.6	/
CCCCCC(=O)Nc1cc(S(=O)(=O)O)cc2cc(S(=O)(=O)O)cc(O)c12	-0.2	/	113.8*	-5.1	/
C#CCOCCOCCOCCNc1nc(N2CCN(C(=O)CCCCCCCCCCNC(=O)Cn3cc(C[C@@H](C)O)nn3)CC2)nc(N2CCN(C(=O)CCCCCCCCCCNC(=O)[C@@H](CCC(=O)O)n3cc(CCCCCN)nn3)CC2)n1	-10.2	3.6	2.2	3.9	12.3
CC(=O)NC(=S)Nc1cccc2ccc(C)nc12	-0.9	-5.6	-0.2	-9.2	-6.4
CCC(=O)NCc1csc(-c2cccs2)n1	-0.9	-6.5	-1.7	4.4	-2.1
O=C(c1ccc(=O)oc1)N1CCCc2ccccc21	-0.9	1.9	79.2*	-6.0	-5.9
O=C1/C(=C/c2cccnc2)CCC/C1=C\c1cccnc1	/	7.8	/	/	38.4*
COc1ccc(C(NC(=O)c2cccnc2)c2cc(Cl)c3cccnc3c2O)cc1OC (centres undefined)	-7.2	2.0	0.3	35.0*	-7.9
Cc1cccc(-c2c3c(=O)n(C)c(=O)n(C)c3cn2-c2ccc(O)cc2)c1	-1.7	8.7	0.1	-7.8	4.2
C/C(=N/NC(=O)c1cc(O)c(O)c(O)c1)c1ccc([N+](=O)[O-])cc1	-1.7	/	75.7*	-7.2	/
COc1cccc(/C=C/C(=O)NCc2cn3cc(Cl)ccc3n2)c1	2.8	-7.0	76.7*	13.1	5.8
FC(F)(F)c1ccccc1Cc1c(-c2cccc(Br)c2)nc2ccc(Br)cn12	/	/	/	0.8	/
CCc1cccc2c1NC1(CCCC1)CC2C (centres undefined)	-4.0	-1.6	-2.0	-0.9	4.0
O=C(NCCN1CCC(n2c(=O)[nH]c3ccccc32)CC1)C(c1ccccc1)c1ccccc1	/	/	/	-0.8	/
